Several values for one entry are separate records, joined by “and”; a condition that tells them apart may be missing. Equal entries are not always repeated. Among all 5,500 compounds or so, about 2,000 (36%) were called active. Roughly 18% stayed inconclusive and do not appear here. No stated cut-off is given here; in the data, active means normalized growth mostly below about 0.91 (no sharp cut-off); inconclusive means no clear call, values can overlap the other calls; inactive means mostly above about 0.92. The list shows a part of the results.
Assay: chemical genetic growth profiling, strain panel (AID 1159580);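 further: tested at 20 µM; growth read once vehicle control cultures reached saturation at 30 °C; 1 = growth at the plate median or of vehicle wells; lower values mean less growth of the strain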
Details: growth OD

Measured: normalized growth

CN(C)CCN(Cc1cccs1)c1ccccn1
inactive: S. cerevisiae deletion strains, locus YJR075W, strain HOC1, active compounds read low 0.98 and 1.01 | S. cerevisiae deletion strains, locus YKL009W, strain mrt4, active compounds read low 1.02 | S. cerevisiae deletion strains, locus YKL068W, active compounds read low 1.01 | S. cerevisiae deletion strains, locus YKL085W, strain MDH1 (second series), active compounds read low 0.997 | S. cerevisiae deletion strains, locus YKL085W, strain MDH1, active compounds read low 0.997 | S. cerevisiae deletion strains, locus YKL160W, strain elf1, active compounds read low 1.01 | S. cerevisiae deletion strains, locus YKL190W, strain CNB1, active compounds read low 0.985 | S. cerevisiae deletion strains, locus YKR001C, strain vps1, active compounds read low 0.986 | S. cerevisiae deletion strains, locus YKR026C, strain gcn3, active compounds read low 1.01 | S. cerevisiae deletion strains, locus YKR091W, strain srl3, active compounds read low 1 | S. cerevisiae deletion strains, locus YLL001W, strain dnm1, active compounds read low 1.01 | S. cerevisiae deletion strains, locus YLL026W, active compounds read low 1 | S. cerevisiae deletion strains, locus YLL041C, strain sdh2, active compounds read low 1.01 | S. cerevisiae deletion strains, locus YLR027C, strain aat2, active compounds read low 1.01 | S. cerevisiae deletion strains, locus YLR039C, strain RIC1, active compounds read low 1.03 | S. cerevisiae deletion strains, locus YLR058C, strain SHM2, active compounds read low 1.02 | S. cerevisiae deletion strains, locus YLR102C, strain apc9, active compounds read low 1.01 | S. cerevisiae deletion strains, locus YLR113W, strain HOG1, active compounds read low 0.995 | S. cerevisiae deletion strains, locus YLR221C, strain rsa3, active compounds read low 1.01 | S. cerevisiae deletion strains, locus YLR258W, strain gsy2, active compounds read low 1.01 | S. cerevisiae deletion strains, locus YLR262C, strain YPT6 (second series), active compounds read low 1.01 | S. cerevisiae deletion strains, locus YLR262C, strain YPT6, active compounds read low 1.11 | S. cerevisiae deletion strains, locus YLR268W, strain sec22, active compounds read low 1.01 | S. cerevisiae deletion strains, locus YLR320W, strain mms22, active compounds read low 1.04 | S. cerevisiae deletion strains, locus YLR330W, strain CHS5, active compounds read low 1 | S. cerevisiae deletion strains, locus YLR342W, strain FKS1 (second series), active compounds read low 1.04 | S. cerevisiae deletion strains, locus YLR342W, strain FKS1, active compounds read low 1.01 | S. cerevisiae deletion strains, locus YLR357W, strain rsc2, active compounds read low 1.03 | S. cerevisiae deletion strains, locus YLR370C, strain arc18, active compounds read low 1.02 | S. cerevisiae deletion strains, locus YLR371W, strain rom2, active compounds read low 1.01 | S. cerevisiae deletion strains, locus YLR384C, strain iki3, active compounds read low 1.01 | S. cerevisiae deletion strains, locus YLR418C, strain cdc73, active compounds read low 1.02 | S. cerevisiae deletion strains, locus YML016C, strain PPZ1, active compounds read low 1.01 | S. cerevisiae deletion strains, locus YML032C, strain rad52, active compounds read low 0.988 | S. cerevisiae deletion strains, locus YML120C, strain ndi1, active compounds read low 1.01 | S. cerevisiae deletion strains, locus YML124C, strain tub3, active compounds read low 1.01 | S. cerevisiae deletion strains, locus YMR058W, strain fet3, active compounds read low 1.01 | S. cerevisiae deletion strains, locus YMR078C, strain ctf18, active compounds read low 1.02 | S. cerevisiae deletion strains, locus YMR125W, strain sto1, active compounds read low 1.01 | S. cerevisiae deletion strains, locus YMR129W, active compounds read low 1.01 | S. cerevisiae deletion strains, locus YMR205C, strain PFK2, active compounds read low 1.02 | S. cerevisiae deletion strains, locus YMR223W, strain ubp8, active compounds read low 1.05 | S. cerevisiae deletion strains, locus YMR231W, strain pep5, active compounds read low 1.01 | S. cerevisiae deletion strains, locus YMR307W, strain GAS1, active compounds read low 1.02 | S. cerevisiae deletion strains, locus YNL067W, strain RPL9B, active compounds read low 0.997 | S. cerevisiae deletion strains, locus YNL071W, strain lat1, active compounds read low 1 | S. cerevisiae deletion strains, locus YNL128W, strain TEP1, active compounds read low 1.02 | S. cerevisiae deletion strains, locus YNL153C, strain GIM3, active compounds read low 0.989 and 1.02 | S. cerevisiae deletion strains, locus YNL175C, strain NOP13, active compounds read low 1.02 | S. cerevisiae deletion strains, locus YNL183C, strain NPR1, active compounds read low 0.886 | S. cerevisiae deletion strains, locus YNL197C, strain WHI3, active compounds read low 0.992 | S. cerevisiae deletion strains, locus YNL209W, strain ssb2, active compounds read low 1 | S. cerevisiae deletion strains, locus YNL224C, strain SQS1, active compounds read low 1.01 | S. cerevisiae deletion strains, locus YNL233W, strain BNI4, active compounds read low 0.986 | S. cerevisiae deletion strains, locus YNL248C, strain rpa49, active compounds read low 1.02 | S. cerevisiae deletion strains, locus YNL250W, strain rad50, active compounds read low 1.02 | S. cerevisiae deletion strains, locus YNL271C, strain bni1, active compounds read low 1.01 | S. cerevisiae deletion strains, locus YNL298W, strain CLA4, active compounds read low 1.01 | S. cerevisiae deletion strains, locus YNL307C, strain MCK1, active compounds read low 1.02 | S. cerevisiae deletion strains, locus YNL322C, strain KRE1 (second series), active compounds read low 1.01 | S. cerevisiae deletion strains, locus YNL322C, strain KRE1, active compounds read low 0.991 | S. cerevisiae deletion strains, locus YNR049C, strain mso1, active compounds read low 1.02 | S. cerevisiae deletion strains, locus YNR052C, strain pop2, active compounds read low 1.01 | S. cerevisiae deletion strains, locus YOL006C, strain TOP1, active compounds read low 0.902 | S. cerevisiae deletion strains, locus YOL012C, strain htz1 0.737 | S. cerevisiae deletion strains, locus YOL147C, strain pex11, active compounds read low 1.02 | S. cerevisiae deletion strains, locus YOR001W, strain rrp6, active compounds read low 1 | S. cerevisiae deletion strains, locus YOR061W, strain CKA2, active compounds read low 1.01 | S. cerevisiae deletion strains, locus YOR069W, strain VPS5, active compounds read low 1.01 | S. cerevisiae deletion strains, locus YOR070C, strain gyp1, active compounds read low 1.01 | S. cerevisiae deletion strains, locus YOR080W, strain dia2, active compounds read low 1 | S. cerevisiae deletion strains, locus YOR083W, strain WHI5 (second series), active compounds read low 1.01 | S. cerevisiae deletion strains, locus YOR083W, strain WHI5, active compounds read low 1.01 | S. cerevisiae deletion strains, locus YOR106W, strain vam3, active compounds read low 0.998 | S. cerevisiae deletion strains, locus YOR136W, strain idh2, active compounds read low 1.01 | S. cerevisiae deletion strains, locus YOR144C, strain elg1, active compounds read low 1.01 | S. cerevisiae deletion strains, locus YOR184W, strain ser1, active compounds read low 1.01 | S. cerevisiae deletion strains, locus YOR231W, strain MKK1, active compounds read low 0.88 | S. cerevisiae deletion strains, locus YOR265W, strain rbl2, active compounds read low 1.01 | S. cerevisiae deletion strains, locus YOR270C, strain vph1, active compounds read low 1 | S. cerevisiae deletion strains, locus YOR290C, strain snf2, active compounds read low 1.01 | S. cerevisiae deletion strains, locus YOR316C, strain cot1, active compounds read low 1.01 | S. cerevisiae deletion strains, locus YPL051W, strain arl3, active compounds read low 1.01 | S. cerevisiae deletion strains, locus YPL055C, strain LGE1, active compounds read low 0.929 | S. cerevisiae deletion strains, locus YPL078C, strain atp4, active compounds read low 1 | S. cerevisiae deletion strains, locus YPL106C, strain sse1, active compounds read low 1 | S. cerevisiae deletion strains, locus YPL240C, strain hsp82, active compounds read low 1.01 | S. cerevisiae deletion strains, locus YPL256C, strain CLN2, active compounds read low 0.98 | S. cerevisiae deletion strains, locus YPR119W, strain clb2, active compounds read low 1.01 | S. cerevisiae deletion strains, locus YPR141C, strain kar3, active compounds read low 1 | S. cerevisiae deletion strains, locus YPR163C, strain tif3, active compounds read low 1.01 | S. cerevisiae deletion strains, locus YPR167C, strain met16, active compounds read low 1.01 | S. cerevisiae deletion strains, strain wtn01, active compounds read low 1.01 | S. cerevisiae strains, strain wild type, active compounds read low 1
active: S. cerevisiae deletion strains, locus YJR066W, strain TOR1, active compounds read low 0.82
